{"source": "PubChem BioAssay (Tox21)", "note": "Several values for one entry are separate records, joined by “and”; a condition that tells them apart may be missing. Equal values may be shown once. Results filed as inconclusive are left out. Some structures have more than one record in an assay (separate samples or runs), and their calls can disagree. Activity calls are given as the source filed them. Calls come from the whole dose curve; as a rule, active = well fitted cell-killing curve with a large enough effect in the repeat runs; inconclusive = weak or mixed curves, or effect the other way; inactive = no such curve, though single readings can be large or run the other way. % is set by controls: 0 for no effect and ±100 for the full control effect; potency is the fitted concentration of half-maximal effect."}
{"test": "qHTS assay for identifying genotoxic compounds that show differential cytotoxicity against isogenic chicken DT40 cell lines with known DNA damage response pathways - wild type cell line (AID 743012); note: nearly all actives have a fitted effect of over 60% in size", "settings": "DT40 wild type chicken cells viability, CellTiter-Glo, 40 h; series mostly up to 68.4 µM; activity change, negative = cytotoxicity: at the top concentration", "excerpt": "U.S. Tox21 Program National Center for Advancing Translational Sciences [NCATS] NIH Chemical Genomics Center [NCGC] U.S. Environmental Protection Agency [EPA] National Institutes of Environmental Health Sciences [NIEHS] National Toxicology Program [NTP] U.S. Food and Drug Administration [FDA] Tox21 Assay Overview: DNA repair pathways play a critical role in cellular homeostasis by repairing DNA damage induced by endogenous processes and xenobiotics. Isogenic chicken DT40 cell lines deficient in different DNA repair pathways can be used to identify genotoxic compounds and aid in characterizing the nature of the DNA damage induced. Two DNA repair-deficient cell lines with disrupted genes, Rad54/Ku70 or Rev3, were used to screen the Tox21 10K compound library. Possible genotoxicity was based on the presence of a significant increase in cytotoxicity in one or more of the DNA repair-deficient cell lines compared to that observed in the parental DNA repair-proficient cell line. CellTiter Glo viability assay (Promega, Madison, WI) was used to measure cell viability in these cells after compound treatment. This assay includes the data from the wild type cell line.\nTox21 Assay Protocol Summary: 300 DT40 wild type cells in 5 uL/well were dispensed into white, solid-bottom 1536-well plates using a Multidrop Combi (ThermoFisher Scientific, Waltham, MA) dispenser. After the assay plates were incubated at 37 C/5% CO2 for approximately 0.5 hour, 23 nL of compounds dissolved in DMSO, positive controls or DMSO only was transferred into the assay plate by a pintool work station (Kalypsys, San Diego, CA). The assay plates were incubated at 37 C/5% CO2 for 40 hours. After 5 uL per well of CellTiter-Glo reagent was added into each well of the assay plates, the plates were incubated for 30 min at room temperature and the luminescence intensity of the plates was measured using a ViewLux (PerkinElmer, Shelton, CT) plate reader."}
{"smiles": "CCOc1ccc2c3c1O[C@H]1[C@@H](O)C=C[C@H]4[C@@H](C2)N(C)CC[C@@]341", "activity change, negative = cytotoxicity": "-0.842% (inactive)"}
{"smiles": "C=CCN1CC[C@]23c4c5ccc(O)c4O[C@H]2[C@@H](O)C=C[C@H]3[C@H]1C5", "activity change, negative = cytotoxicity": "0.836% (inactive)"}
{"smiles": "CNC(=O)Oc1ccccc1C(=O)Nc1ccccc1", "Potency": "29.8 µM (active)"}
{"smiles": "c1ccc2c(c1)Sc1ccccc1N2CC1CN2CCC1CC2", "note": "(stereo not given)", "Potency": "5.96 µM (active)"}
{"smiles": "C[C@@H](Cc1ccccc1)NCCC(c1ccccc1)c1ccccc1", "Potency": "3.59 µM (active)"}
{"smiles": "CC[N+](C)(CC)CCOC(=O)C(O)(c1ccccc1)c1ccccc1", "activity change, negative = cytotoxicity": "15.8% (inactive)"}
{"smiles": "CCCN1CCC[C@H](c2cccc(O)c2)C1", "activity change, negative = cytotoxicity": "9.3% (inactive)"}
{"smiles": "CN1CC[C@@]23CCCC[C@@H]2[C@@H]1Cc1ccc(O)cc13", "activity change, negative = cytotoxicity": "-14.8% (inactive)"}
{"smiles": "CN1C(=O)CC(=O)N(c2ccccc2)c2cc(Cl)ccc21", "activity change, negative = cytotoxicity": "11.6% (inactive)"}
{"smiles": "C/C(=C\\c1csc(C)n1)[C@@H]1C[C@@H]2O[C@]2(C)CCC[C@H](C)[C@H](O)[C@@H](C)C(=O)C(C)(C)[C@@H](O)CC(=O)O1", "Potency": "0.0019 µM (active)"}
{"smiles": "CC(=O)Oc1ccc2c3c1O[C@H]1[C@@H](OC(C)=O)C=C[C@H]4[C@@H](C2)N(C)CC[C@@]341", "Potency": "inactive and 68.3 µM (active)"}
{"smiles": "CCc1cc(OC)c(C[C@@H](C)N)cc1OC", "Potency": "56.7 µM (active)"}
{"smiles": "O=C(OCCN1CCCCC1)C(O)(c1ccccc1)c1ccccc1", "activity change, negative = cytotoxicity": "11.1% (inactive)"}
{"smiles": "CCNCC(O)c1cccc(O)c1", "note": "(stereo not given)", "activity change, negative = cytotoxicity": "9.48% [at 31.4 µM] (inactive)"}
{"smiles": "C[N+]1(C)[C@@H]2CC[C@H]1CC(OC(=O)c1c[nH]c3ccccc13)C2", "note": "(stereo not given in full)", "activity change, negative = cytotoxicity": "18% (inactive)"}
{"smiles": "Cc1cc(C(C)(C)c2ccc(O)c(C)c2)ccc1O", "activity change, negative = cytotoxicity": "-8.09% (inactive)"}
{"smiles": "CCCC(C)C1(CC)C(=O)NC(=O)NC1=O", "note": "(stereo not given)", "activity change, negative = cytotoxicity": "0.91% (inactive)"}
{"smiles": "C[C@@H](N)C(=O)c1ccccc1", "activity change, negative = cytotoxicity": "-13.7% [at 95 µM] (inactive)"}
{"smiles": "CCCCCc1cc(O)c2c(c1)OC(C)(C)[C@@H]1CCC(C)=C[C@@H]21", "Potency": "9.44 µM (active)"}
{"smiles": "Oc1cccc[c]1[Hg][Cl]", "Potency": "0.473 µM (active)"}
{"smiles": "CO/C=C(/C(=O)OC)c1ccccc1Oc1cc(Oc2ccccc2C#N)ncn1", "Potency": "0.0731 µM (active)"}
{"smiles": "Clc1ccccc1-c1ccccc1Cl", "activity change, negative = cytotoxicity": "22.3% [at 95 µM] (inactive)"}
{"smiles": "COc1ccc(OC)c(C[C@H](C)N)c1", "activity change, negative = cytotoxicity": "-9.41% [at 95 µM] (inactive)"}
{"smiles": "CCCC(C)(COC(N)=O)COC(=O)NC1CC1", "note": "(stereo not given)", "activity change, negative = cytotoxicity": "6.91% (inactive)"}
{"smiles": "CCN(CC)C(=O)N[C@H]1C[C@@H]2c3cccc4[nH]cc(c34)C[C@H]2N(C)C1", "Potency": "29.8 µM (active)"}
{"smiles": "C[C@]12CC[C@@H]3c4ccc(OC(=O)N(CCCl)CCCl)cc4CC[C@H]3[C@@H]1CC[C@@H]2OP(=O)(O)O", "Potency": "inactive"}
{"smiles": "Cc1ccc(N(SC(F)(Cl)Cl)S(=O)(=O)N(C)C)cc1", "Potency": "0.122 µM (active)"}
{"smiles": "Oc1ccc2c3c1O[C@H]1[C@@H](O)C=C[C@H]4[C@H](C2)NCC[C@@]341", "activity change, negative = cytotoxicity": "12% (inactive)"}
{"smiles": "CN[C@@H](C)Cc1ccccc1", "activity change, negative = cytotoxicity": "2.37% (inactive)"}
{"smiles": "CCCCCCCCCC(=O)O[C@H]1CC[C@H]2[C@@H]3CCC4=CC(=O)CC[C@]4(C)[C@H]3CC[C@]12C", "activity change, negative = cytotoxicity": "6.91% (inactive)"}
{"smiles": "C=CC[C@]1(O)CC[C@H]2[C@@H]3CCC4=CCCC[C@@H]4[C@H]3CC[C@@]21C", "activity change, negative = cytotoxicity": "0.849% (inactive)"}
{"smiles": "CN(C)[C@H](Cc1ccccc1)c1ccccc1", "activity change, negative = cytotoxicity": "-9.44% (inactive)"}
{"smiles": "CC(=O)[C@@]1(O)CC[C@H]2[C@@H]3CCC4=CC(=O)CC[C@]4(C)C3(F)[C@@H](O)C[C@@]21C", "note": "(stereo not given in full)", "activity change, negative = cytotoxicity": "-23% (inactive)"}
{"smiles": "CC(N)Cc1ccc(O)cc1", "note": "(stereo not given)", "activity change, negative = cytotoxicity": "15.3% (inactive)"}
{"smiles": "C[C@@H]1[C@H](O)[C@@H](C)/C=C/C=C/CC/C=C/C=C/C=C/C=C/[C@H](O[C@H]2O[C@@H](C)[C@H](O)[C@@H](N)[C@H]2O)CC2O[C@](O)(C[C@@H](O)[C@H](O)CC[C@@H](O)C[C@@H](O)C[C@@H](O)CC(=O)O[C@H]1C)C[C@H](O)[C@H]2C(=O)O", "activity change, negative = cytotoxicity": "8.22% (inactive)"}
{"smiles": "O[C@H]1[C@H]2[C@H](O)CCCN2C[C@H]1O", "activity change, negative = cytotoxicity": "20.7% (inactive)"}
{"smiles": "O=C1C[C@@H]2OCC=C3CN4CC[C@]56c7ccccc7N1[C@H]5[C@H]2[C@H]3C[C@H]46", "note": "(tested in a mixture with another compound)", "Potency": "inactive"}
{"smiles": "Clc1ccc2c(c1)C(c1ccccc1)=NCc1nncn1-2", "activity change, negative = cytotoxicity": "15.9% (inactive)"}
{"smiles": "F/C(COc1ccc2c(c1)[nH]c1ccccc12)=C1/CN2CCC1CC2", "Potency": "5.96 µM (active)"}
{"smiles": "COC(=O)[C@@H]1[C@H]2CC[C@@H](C[C@H]1OC(=O)c1ccccc1)N2C", "activity change, negative = cytotoxicity": "3.96% (inactive)"}
